A selection: hits, their analogues and other compounds. The true share with any hit is near 3.4%.
ADAM17 inh – inhibits human ADAM17; inhibition, % at 6.95 µM; AID 720648; recombinant ADAM17, EDANS/DABCYL FRET peptide cleavage; 370,000 compounds, 0.83% hits;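 active = inhibition above the mean of compounds lying between control limits plus 3 SD, set per campaign, cut at about 8.5% in these data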
CendR NRP1 mod – modulators of CendR peptide binding to human neuropilin-1; 360,000 compounds, 0.85% hits; O14786; FAM-RPARPAR peptide binding to NRP-1, fluorescence polarization; inhibition, % at 25 µM;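 active = inhibition or corrected inhibition above about 18%, plus a signal ratio from 0.5 to 1.5, limit read from the data, passing the limit was not always enough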
Target sequence (O14786 whole entry, looked up): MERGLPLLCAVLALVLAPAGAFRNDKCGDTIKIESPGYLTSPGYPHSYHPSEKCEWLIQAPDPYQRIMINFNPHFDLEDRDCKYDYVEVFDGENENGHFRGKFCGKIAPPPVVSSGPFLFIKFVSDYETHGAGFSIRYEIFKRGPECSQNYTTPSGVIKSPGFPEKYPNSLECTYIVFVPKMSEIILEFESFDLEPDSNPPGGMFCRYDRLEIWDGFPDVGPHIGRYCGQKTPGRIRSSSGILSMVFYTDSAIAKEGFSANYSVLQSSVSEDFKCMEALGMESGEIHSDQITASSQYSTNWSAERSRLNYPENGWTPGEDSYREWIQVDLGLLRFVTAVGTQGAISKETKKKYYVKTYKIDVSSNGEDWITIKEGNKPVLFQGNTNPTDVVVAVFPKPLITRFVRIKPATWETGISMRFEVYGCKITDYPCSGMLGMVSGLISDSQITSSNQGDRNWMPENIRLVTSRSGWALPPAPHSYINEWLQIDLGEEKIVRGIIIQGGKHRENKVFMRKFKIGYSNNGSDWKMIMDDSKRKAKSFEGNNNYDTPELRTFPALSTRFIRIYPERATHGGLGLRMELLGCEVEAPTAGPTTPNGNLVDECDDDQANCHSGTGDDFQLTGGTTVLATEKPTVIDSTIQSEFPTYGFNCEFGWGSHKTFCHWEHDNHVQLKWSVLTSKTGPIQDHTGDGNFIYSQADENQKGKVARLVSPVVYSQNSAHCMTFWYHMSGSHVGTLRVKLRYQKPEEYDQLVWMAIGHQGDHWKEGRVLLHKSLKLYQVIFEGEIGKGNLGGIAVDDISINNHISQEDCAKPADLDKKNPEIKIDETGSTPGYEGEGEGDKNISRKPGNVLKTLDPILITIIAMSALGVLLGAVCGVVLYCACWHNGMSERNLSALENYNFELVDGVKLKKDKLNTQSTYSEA
KLK7 zymogen act – activators of human kallikrein-7 zymogen; AID 652039; 370,000 compounds, 0.9% hits; purified proKLK7, EDANS-DABCYL substrate fluorescence; 100% is mature enzyme control, 0% vehicle; P49862; activation, % at 7 µM;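 active = activation above the mean of all tested compounds plus 3 SD, computed per campaign excluding outliers beyond control limits, cut at about 13% in these data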
sPLA2-III inh – Inhibits HGIII-sPLA2 liposome hydrolysis, primary screen; Q9NZ20; inhibition, % at 12.2 µM; 370,000 compounds, 0.56% hits; QFRET BODIPY PC-A2 liposome hydrolysis, fluorescence;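 active = inhibition above mean plus 3 SD of compounds lying within the high and low control bounds, cut at about 19% in these data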
ADAM10 inh – inhibits human ADAM10; 370,000 compounds, 0.62% hits; recombinant ADAM10, EDANS/DABCYL FRET peptide cleavage, 3 h; AID 720582; inhibition, % at 7 µM;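 active = inhibition above a per-campaign cutoff equal to the mean of compounds falling between control-based bounds plus 3 SD, cut at about 20% in these data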
ADAM10 counter – counter-screen for ADAM17 exosite inhibitors: inhibitors of human ADAM10; shares compounds with ADAM17 inh; inhibition, % at 6.95 µM; 2,900 compounds, 47% hits; recombinant ADAM10, EDANS/DABCYL FRET peptide cleavage, 3 h;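 active = mean inhibition over the triplicate runs exceeds the activity threshold set in the earlier primary screen, cut at about 20% in these data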
ADAM17 confirm – confirmation of inhibitors of human ADAM17; shares compounds with ADAM17 inh; AID 743257; inhibition, % at 6.95 µM; 2,900 compounds, 65% hits; recombinant ADAM17, EDANS/DABCYL QFRET peptide cleavage;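 active = mean inhibition across replicates above the hit cutoff set in the primary screen, cut at about 8.5% in these data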
Of the large screens only hits and unclear results are named; the others gave an inactive call (follow-up assays come after a bar, where shown).

CCOc1ccccc1NC(=O)C(OC(=O)c1ccc(O)cc1)c1ccccc1 (centres undefined)	ADAM17 inh 9.6 | ADAM10 counter 33 | ADAM17 confirm 20
CCN(C(=O)c1cccs1)c1nnc(-c2ccncc2)s1	none
CCOc1ccc(CCN2C(=S)N([C@@H](Cc3ccc(O)cc3)CN3CCC[C@@H]3CN3C(=S)NC[C@@H]3Cc3ccccc3)C[C@@H]2Cc2ccc(O)cc2)cc1	ADAM17 inh 12 | ADAM10 counter inactive | ADAM17 confirm 8.8
CCC1C(=NO)C(CC)C(c2ccccc2)NC1c1ccccc1 (centres undefined)	ADAM17 inh 17 | ADAM10 counter inactive | ADAM17 confirm 10
Cc1cc(Cn2nc(-c3ccccc3)cc2C(=O)NCc2cccc(C(F)(F)F)c2)on1	none
CN1/C(=C/C(=O)C2CCC2)Sc2ccccc21	ADAM17 inh 12 | ADAM10 counter inactive | ADAM17 confirm inactive
O/N=C(\c1ccc(Cl)cc1Cl)c1ncc(C(F)(F)F)cc1Cl	ADAM17 inh 12 | ADAM10 counter 29 | ADAM17 confirm 13
C#CCN(C[C@@H]1[C@@H](OC(=O)NC2CCCC2)[C@@H](OC(=O)NC2CCCC2)Cn2c(=O)ccc(=O)n21)S(=O)(=O)c1ccc(C)cc1	none
COc1cc(NC(=O)Nc2cccc3cccnc23)cc(OC)c1OC	ADAM17 inh 13 | ADAM10 counter inactive | ADAM17 confirm inactive
N#CCC[C@H]1CC[C@]2(CCCN(C(=O)c3ccc4ccccc4n3)C2)O1	none (no result: CendR NRP1 mod)
COc1ccc(C(=O)C2(C(=O)NCc3ccccc3)CC(c3ccccc3C(F)(F)F)=NO2)cc1 (centres undefined)	ADAM17 inh 9.1 (no result: CendR NRP1 mod) | ADAM10 counter 22 | ADAM17 confirm 15
CCOC(=O)CNC(=O)c1cc2c(=O)[nH]c3ccc(C)cc3c2s1	none
C=CCN1C(=O)[C@@H](CC(=O)NCCCC)[C@]2(C(=O)OCC)CCCCC/C=C/12	none (no result: CendR NRP1 mod)
NS(=O)(=O)c1ccc(N/N=C2/CCCCC2C2CCCCC2)c([N+](=O)[O-])c1 (centres undefined)	ADAM17 inh 12 | ADAM10 counter inactive | ADAM17 confirm 8.7
CCCSc1ccc([C@@H]2[C@H]3C(=O)N(CC)C(=O)[C@H]3[C@]3(C(=O)OC)CCCN23)cc1	ADAM17 inh 13 | ADAM10 counter inactive | ADAM17 confirm inactive
CC1=C(C#N)C(c2ccc(O)cc2)C2=C(CC(C)(C)CC2=O)N1 (centres undefined)	none
O=C(NCC(c1ccccc1)c1ccccc1)[C@H](Cc1ccccc1)NC1(C(=O)NC2CCCCC2)CCC1	none (no result: CendR NRP1 mod, KLK7 zymogen act)
Cc1ccc(S(=O)(=O)N2CCCCC2)cc1NC(=O)CNc1ccc(C(F)(F)F)cc1	ADAM17 inh 9.4 | ADAM10 counter inactive | ADAM17 confirm 11
N#C/C(=N\Nc1ccc(F)cc1)C(=N)N1CCCCC1	none
CCCCC1=CC2=C(c3ccco3)C(=O)C(C)(OC(=O)c3ccc(OC)cc3)C(=O)C2=CN1Cc1ccccc1 (centres undefined)	none
Cc1ccc(S(=O)(=O)N2CCCCC2)cc1NC(=O)Cc1c[nH]c2ccccc12	ADAM17 inh 8.8 | ADAM10 counter inactive | ADAM17 confirm inactive
COc1cc(NC(=O)C2CCCN(S(=O)(=O)c3ccc(C)cc3)C2)cc(OC)c1 (centres undefined)	none (no result: CendR NRP1 mod)
Oc1ccc(-c2nc3ccccc3s2)cc1	none
COc1cc(NC(=O)COC(=O)Cc2ccc(-c3ccccc3)cc2)cc(OC)c1	ADAM17 inh 11 | ADAM10 counter 23 | ADAM17 confirm 12
COc1ccc(C2CC(c3ccccc3)=NN2C(=O)CN2N=NC3C(=O)N(c4cccc(F)c4)C(=O)C32)cc1 (centres undefined)	ADAM17 inh 14 | ADAM10 counter inactive | ADAM17 confirm inactive
Cc1cc(=O)oc2cc3c(cc12)OCCO3	none
COc1ccccc1-c1nnc(N)s1	none
COc1ccc(N/N=C(\C#N)C(=N)N2CCOCC2)cc1	ADAM17 inh 8.8 | ADAM10 counter inactive | ADAM17 confirm inactive
CCC(C)Sc1ccc([C@@H]2[C@@H]3C(=O)N(CC)C(=O)[C@@H]3[C@]3(C(=O)OC)CCCCN23)cc1OC (some centres undefined)	ADAM17 inh 9.2 | ADAM10 counter inactive | ADAM17 confirm inactive
C[C@H]1[C@@H](OC(=O)NCc2cccs2)CC[C@@]23CCCN2C(=O)CCC[C@@H]13	none (no result: CendR NRP1 mod, KLK7 zymogen act)
COc1cccc(N=C2SC(C(=O)Nc3ccc(F)cc3)CC(=O)N2C)c1 (centres undefined)	ADAM17 inh 10 | ADAM10 counter 25 | ADAM17 confirm 11
C=CS(=O)(=O)N(Cc1ccc(C)cc1)[C@@H](CO)C(=O)OC	none (no result: CendR NRP1 mod)
O=C(NCc1ccc(C(=O)N2CCCN(Cc3ccccc3)CC2)cc1)c1cccc(Br)c1	none (no result: CendR NRP1 mod)
O=C(Nc1ccc(N2CCN(C(=O)c3cccs3)CC2)c(Cl)c1)c1ccco1	ADAM17 inh 9.0 | ADAM10 counter inactive | ADAM17 confirm inactive
Fc1ccc(Cn2c(SCc3ccc(F)c(C(F)(F)F)c3)nnc2C(F)(F)F)cc1	ADAM17 inh 8.8 | ADAM10 counter 37 | ADAM17 confirm 17
COCCCNC(=O)Cn1nc(-c2ccccc2OC)ccc1=O	ADAM17 inh 10 | ADAM10 counter inactive | ADAM17 confirm inactive
COc1ccc(Nc2ccc([N+](=O)[O-])cn2)cc1	ADAM17 inh 10 | ADAM10 counter inactive | ADAM17 confirm inactive
COC(=O)C1=C(C)NC(=S)NC1c1cccc(OC)c1 (centres undefined)	none (no result: CendR NRP1 mod)
COc1cccc(-c2nnc(SCC(=O)Nc3ccc(Oc4ccccc4)cc3)n2Cc2ccco2)c1	ADAM17 inh 9.1 (no result: CendR NRP1 mod) | ADAM10 counter 27 | ADAM17 confirm 16
Cc1ccc(O)c(-c2cc(C(=O)Nc3ccc(S(=O)(=O)N4CC(C)OC(C)C4)cc3)[nH]n2)c1 (centres undefined)	ADAM17 inh 9.2 | ADAM10 counter inactive | ADAM17 confirm 9.4
Cc1cccc(NC(=O)CSc2ncnc3sc4c(c23)CCCC4)c1	none (no result: CendR NRP1 mod)
COc1ccccc1NC(=O)c1c([N+](=O)[O-])c(C(C)(C)C)nn1C	ADAM17 inh 8.6 | ADAM10 counter inactive | ADAM17 confirm inactive
OC[C@@H]1[C@@H](c2ccc(F)cc2)C(c2ccccc2)=NN1c1ccccc1	none
